{
  "source": "PubChem BioAssay (NCI)",
  "note": "About 83,000 compounds went through this panel and 20% of them were active in at least one assay; those are over-represented in the sample as a whole.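 Interpretation: 100, growth as untreated; towards 0, rising growth inhibition; 0, no net growth; 0 to -100, cell death. Compounds scoring below 10 were considered active.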 Active and inactive are the calls of the source.",
  "data": [
    {"test_system": "TK-10 renal", "assay": "NCI-60 one-dose screen, 48 h (100 = growth as untreated, 0 = no growth, -100 = all killed)", "details": "10 µM unless noted", "values": [
      {"molecule": "COC(=O)C(Cc1ccccc1)NS(=O)(=O)/N=C1\\NC(=O)NC1=C(Cl)Cl", "note": "(configuration not stated)", "growth": "118% (inactive)"},
      {"molecule": "NS(=O)(=O)c1ccc(Nc2nc(Nc3ccccc3)nc(-n3nc(-c4ccccc4)cc3-c3ccccc3)n2)cc1", "growth": "108% (inactive)"},
      {"molecule": "COc1ccccc1/C=C/C=N/NC1=NC2C(S1)N(C)C(=O)N2C", "note": "(configuration not stated)", "growth": "76.3% (inactive)"},
      {"molecule": "Cc1nc2cnc(N)c(C#Cc3cncc(C(=O)Nc4ccc(Cl)c(C(F)(F)F)c4)c3)c2nc1C", "growth": "67.7% (inactive)"},
      {"molecule": "CCN1C(=S)N(CC)C2C1N=C(SC)N2/N=C/C=C/c1ccccc1[N+](=O)[O-]", "note": "(configuration not stated)", "growth": "125% (inactive)"},
      {"molecule": "COc1ccc(/C=N/NC(=O)c2[nH]c3ccc(Br)cc3c2-c2ccccc2)o1", "growth": "94.5% (inactive)"},
      {"molecule": "NS(=O)(=O)c1cccc(Nc2nc(SCC(=O)c3ccc([N+](=O)[O-])cc3)nc3ccccc23)c1", "growth": "95.6% (inactive)"},
      {"molecule": "COc1cc(/C=C/C(=O)c2ccccc2)ccc1Oc1nc(NCCO)nc(N2CCOCC2)n1", "growth": "124% (inactive)"},
      {"molecule": "COC1CCN(Cc2ccc3c(NNC(=O)c4cnccn4)nc4cc(F)ccc4n23)C1", "note": "(configuration not stated)", "growth": "40.8% (inactive)"},
      {"molecule": "CS(=O)(=O)Nc1ccc(-c2nn(-c3ccc(S(C)(=O)=O)cc3)cc2/C=C/C(=O)c2ccc(NC(=O)CO[N+](=O)[O-])cc2)cc1", "growth": "112% (inactive)"},
      {"molecule": "CC(C)NC(=O)c1cc(-c2ccc(NC(=O)Nc3ccc(N4CCOCC4)c(C(F)(F)F)c3)cc2)nc2cccnc12", "growth": "143% (inactive)"},
      {"molecule": "O=C(N/N=C/c1ccc(Br)s1)c1[nH]c2ccc(Br)cc2c1-c1ccccc1", "growth": "109% (inactive)"}
    ]}
  ]
}
